Drawing on PubChem BioAssay (NCI), this text covers growth for 27 compounds.

Compounds without any hit were thinned out: in the full panel of roughly 83,000, 20% have a hit.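 Step 1: grow cells in 96-well plates. Step 2: add test compound at a single concentration. Step 3: incubate 48 h. Step 4: record percent growth.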 Values without a mark were called inactive. Activity calls are given as the source filed them. Rule for the calls: active = growth percent below 10; inactive = the rest.

What all share (test): NCI-60 one-dose screen, 48 h (100 = growth as untreated, 0 = no growth, -100 = all killed)
Common to all, as to details: 10 µM

Assay [1] deals with K-562 leukemia.
Assay [2] relates to MALME-3M melanoma.
Assay [3] concerns MDA-MB-231 breast.
Assay [4] concerns RXF 393 renal.
Assay [5] has as its system SF-268 CNS.
In assay [6] the test system is SF-295 CNS.
The subject of assay [7] is SF-539 CNS.
Assay [8] concerns UACC-257 melanoma.
Assay [9] concerns M14 melanoma.
Assay [10] relates to HCT-15 colon.

With `O=C(Nc1ccc(CO)cc1)c1ccccc1Nc1ccnc(C(F)(F)F)c1`, the growth in assay [1] is 93.7%; in [2] it was 92.5%; in [3], 96.9%; in [4] it was 120%; in assay [5], 99.3%; in assay [6], 111%. Moreover, the growth in assay [7] was 101%; in [8], 102%; in assay [9] it was 99.8%; in [10], 103%.

As for `Nc1ccc2c(c1)Cc1cc(N)c(Br)cc1-2`, the growth is 99.7% in assay [1]; 104% in assay [2]; 116% in assay [3]; 111% in assay [4]; 109% in assay [5]; 76.8% in assay [6]. Further, the growth in assay [7] was 83.1%; in [8] it was 109%; in assay [9] it was 102%; in assay [10], 97.3%.

As for `CC(C)(C)c1cc(Br)cc(C(C)(C)C)c1O`, the growth in assay [1] is 101%; in assay [2], 103%; in assay [3], 116%; in assay [4], 101%; in assay [5], 113%; in assay [6], 97.8%. The growth in assay [7] was 104%; in [8] it was 104%; in assay [9], 115%; in [10], 105%.

Take `N#CCCN(NC(=O)OCc1ccccc1)C(=O)OCc1ccccc1`: the growth in [1] was 106%; in assay [2] it was 105%; in assay [3], 113%; in assay [4], 111%; in assay [5], 106%; in [6], 99.1%. Besides, the growth in [7] was 106%; in assay [8], 107%; in [9], 103%; in [10], 107%.

For the compound `CCCCCCNC(=O)Oc1ccc(/C(=C(/CC)Cc2ccccc2)c2ccc(OCCN3CCCCC3)cc2)cc1`, the growth was 24% in assay [1]; 93.1% in [2]; 83.6% in assay [3]; 73.8% in assay [4]; 80.9% in assay [5]; 114% in assay [6]. Besides, the growth is 91.9% in assay [7], 86.1% in [8], 94.7% in [9] and 39% in [10].

With `N#Cc1ncc(-c2cc(F)c(F)c(F)c2)c(NC2CCCCCC2)n1`, the growth in assay [1] was 92%; in [2] it was 131%; in assay [3], 91.7%; in [4], 84.7%; in assay [5], 82.3%; in [6], 89.3%. Further, the growth was 97.5% in assay [7], 93.6% in assay [8], 101% in assay [9] and 85.2% in assay [10].

`CCCCCCCCCCCCCCCCCCOCC(COCCOCC[N+]1(CCCCCC(=O)[O-])CCCC1)Oc1ncccn1` (stereo not given): the growth in [1] was 19.8%; in assay [2], 82.9%; in assay [3] it was 51.9%; in [4] it was 28.3%; in assay [5], 32.6%; in assay [6] it was 26.9%. The growth was 36.8% in assay [7], 45.5% in assay [8], 30% in assay [9] and 56.3% in [10].

For `Cc1ccc(S(=O)(=O)OCCN(CCOS(=O)(=O)c2ccc(C)cc2)c2c[nH]c(=O)[nH]c2=O)cc1`, the growth in assay [1] is 105%; in assay [2] it was 117%; in [3] it was 109%; in [4] it was 106%; in assay [5], 108%; in assay [6], 112%. In addition, the growth in [7] was 96.4%; in [8] it was 91.4%; in [9], 105%; in assay [10], 99.7%.

Consider `CCC(=O)N1C/C(=C/c2ccc(Br)cc2)C(=O)/C(=C/c2ccc(Br)cc2)C1`, for which the growth in [1] is 0.563% (active); in assay [2] it was -67.9% (active); in assay [3], -46.7% (active); in assay [4], -92.7% (active); in [5], -38.5% (active); in [6], -34.7% (active). The growth in assay [7] was -81.2% (active); in assay [8] it was -46.1% (active); in assay [9], -76.6% (active); in assay [10], -32.3% (active).

In the case of `CCOC(=O)C(=Cc1ccc(Br)cc1)C(=O)OCC`, the growth is 0.625% (active) in assay [1]; -49.5% (active) in [2]; 4.72% (active) in [3]; -75% (active) in assay [4]; -6.93% (active) in assay [5]; 38.3% in assay [6]. Besides, the growth in assay [7] is 8.53% (active); in assay [8] it was -37.8% (active); in assay [9] it was -22% (active); in assay [10], -42.1% (active).

As to `COc1cc(Cl)cc(-c2nn(-c3cccc(NC(=O)Nc4ccc(Cl)c(C(F)(F)F)c4)c3)cc2-c2ccncc2)c1`, the growth was 8.93% (active) in assay [1]; -19.8% (active) in assay [2]; -30.8% (active) in assay [3]; -29.9% (active) in assay [4]; 22.9% in assay [5]; -7.48% (active) in [6]. The growth in assay [7] is -1.17% (active); in [8], -25.9% (active); in assay [9], 3.99% (active); in [10] it was 7.28% (active).

Turning to `COc1cc(Cl)cc(-c2nn(-c3cccc(NC(=O)Nc4cc(C(F)(F)F)cc(C(F)(F)F)c4)c3)cc2-c2ccncc2)c1`, the growth in [1] was 6.4% (active); in assay [2], -19.2% (active); in [3] it was -75% (active); in [4], -29.3% (active); in assay [5], 14.2%; in assay [6], -43.2% (active). Further, the growth in [7] is -17.7% (active); in [8], -25.6% (active); in assay [9], 1.22% (active); in assay [10], 6.21% (active).

Turning to `COc1cc(CNCCCCCCN2C(=O)c3cccc4cccc(c34)C2=O)ccc1O`, the growth in assay [1] is 35.3%; in assay [2], 36.3%; in assay [3], 81.5%; in assay [4], 52%; in assay [5], 88.7%; in assay [6] it was 69%. In addition, the growth in assay [7] was 85.3%; in [8] it was 89.4%; in [9], 78.2%; in [10], 74.7%.

On to `O=C1/C(=C\c2ccccc2)CN(C(=O)c2ccccc2)C/C1=C\c1ccccc1`, for which the growth in assay [1] is 2.41% (active); in assay [2], -37.5% (active); in assay [3], 7.59% (active); in assay [4] it was -21.2% (active); in assay [5], 23.6%; in assay [6], 15.7%. The growth was 69.4% in [7], 4.53% (active) in assay [8], -49.5% (active) in assay [9] and -18.6% (active) in assay [10].

Take `N#Cc1ncc(Br)c(NC2CCCCCC2)n1`: the growth in assay [1] was 97.1%; in [2], 145%; in [3], 98%; in assay [4], 95.2%; in [5], 111%; in assay [6], 93.4%. Further, the growth in assay [7] was 99.5%; in assay [8], 95%; in [9] it was 114%; in assay [10], 92.3%.

On to `O=C(Nc1nc(-c2ccccc2Cl)cs1)c1cc(-c2ccc(Cl)cc2)nc2ccc(Cl)cc12`, for which the growth in [1] was 14.8%; in assay [2], 41.5%; in [3], 22%; in assay [4], 88.8%; in assay [5], 28.3%; in assay [6] it was 89.4%. Besides, the growth in assay [7] was -5.27% (active); in assay [8] it was 66.8%; in assay [9], -2.68% (active); in assay [10], 8.89% (active).

For the compound `O=C(Nc1cccc(-n2cc(-c3ccncc3)c(-c3ccc(O)c(Cl)c3)n2)c1)c1cc(C(F)(F)F)cc(C(F)(F)F)c1`, the growth in assay [1] was 35.9%; in assay [2] it was 70.4%; in assay [3], -45% (active); in assay [4], 33.5%; in assay [5] it was 76.8%; in [6], 24.9%. The growth is 56.1% in [7], 66.9% in assay [8], 59.6% in [9] and 44.9% in assay [10].

Regarding `COc1cc(-c2cc(/C=C/C(=O)c3ccc4c(c3)OCO4)[nH]n2)cc(OC)c1OC`, the growth was 22.3% in assay [1]; 95.7% in [2]; 64.5% in assay [3]; 75.4% in assay [4]; 85.3% in assay [5]; 19.5% in assay [6]. Besides, the growth in assay [7] is 3.66% (active); in assay [8], 107%; in [9] it was 101%; in assay [10], 63.9%.

Consider `CN(C)CCN1C(=O)c2cccc3c(-c4ccc5ncn(C6CCCCC6)c5c4)ccc(c23)C1=O`, for which the growth in assay [1] was 6.76% (active); in assay [2], 30.8%; in assay [3], 33.6%; in assay [4], 26.3%; in assay [5], 35.8%; in assay [6], 23.1%. Further, the growth is 31.9% in assay [7], 23.1% in assay [8], 30.2% in assay [9] and 12.5% in [10].

For `O=C(/C=C/c1cc2ccccc2[nH]c1=O)c1ccc2c(c1)OCO2`, the growth in [1] was 87.4%; in [2], 78%; in assay [3], 94%; in assay [4], 112%; in assay [5], 93.6%; in assay [6], 100%. The growth in [7] was 88.2%; in [8], 94.2%; in assay [9], 87.3%; in assay [10] it was 97.6%.

For `COc1ccc(-c2cc(-c3cccc(NS(C)(=O)=O)c3)nc(N)c2C#N)cc1`, the growth was 14.3% in assay [1]; 2.95% (active) in assay [2]; 30.4% in [3]; 16.3% in assay [4]; 29.9% in [5]; 0.458% (active) in [6]. Also, the growth in [7] is 5.27% (active); in [8], 79.1%; in [9], 6.36% (active); in assay [10], 30.5%.

Regarding `COc1ccc(OC)c(/C=C/c2nnc(Nc3ccc(Cl)cc3)o2)c1`, the growth in assay [1] was 80.6%; in assay [2], 41.5%; in assay [3], 70.9%; in assay [4], 56.3%; in assay [5], 76.5%; in assay [6], 46.9%. Further, the growth was 90% in [7], 100% in assay [8], 77.9% in [9] and 98.3% in assay [10].

With `O=C(Nc1cccc(-n2cc(-c3ccncc3)c(-c3cc(O)cc(Cl)c3)n2)c1)c1cc(C(F)(F)F)cc(C(F)(F)F)c1`, the growth in [1] was 20.4%; in assay [2], 61.7%; in assay [3] it was -34.6% (active); in assay [4], -10.3% (active); in [5] it was 69.4%; in assay [6], 15%. For the same compound, the growth was 75.5% in [7], 71% in assay [8], 24.5% in assay [9] and 30.1% in assay [10].

On to `O=C(N/N=C/c1cc2ccccc2c2ccccc12)c1cc(O)c(O)c(O)c1`, for which the growth is 20.2% in assay [1]; 49% in [2]; 68.4% in assay [3]; 75% in assay [4]; 46.7% in assay [5]; 88.8% in [6]. Moreover, the growth is 50% in assay [7], 75.3% in assay [8], 61% in [9] and 60% in [10].

`COc1cc(NC(=O)CCSc2nc3ccc(C)cc3c(=O)n2Cc2ccccc2)cc(OC)c1OC`: the growth is 78% in assay [1]; 33.8% in [2]; 52.5% in assay [3]; 36.4% in [4]; 40.4% in assay [5]; 59.4% in assay [6]. For the same compound, the growth in [7] was 33.5%; in assay [8], 57.1%; in assay [9], 87.4%; in [10] it was 76.5%.

As for `CC(=O)OCc1cc(-c2nc3ccccc3[nH]c2=O)nn1-c1ccc(Cl)cc1`, the growth in assay [1] is 93.4%; in assay [2], 108%; in assay [3], 98.1%; in [4], 102%; in [5], 109%; in assay [6] it was 96.5%. In addition, the growth in [7] is 90.2%; in [8] it was 14.8%; in [9], 97.2%; in [10] it was 88%.

For `CS(=O)(=O)Nc1ccc(Nc2c3ccccc3nc3cc(N)ccc23)cc1`, the growth in assay [1] was 22.7%; in [2], -32.7% (active); in assay [3] it was 85.8%; in [4], 64.2%; in assay [5] it was 13%; in assay [6], -23.3% (active). Moreover, the growth in assay [7] is 2.88% (active); in assay [8], 0.44% (active); in [9], 7.54% (active); in [10], 73.6%.
